High-throughput results (PubChem)
In the library only some 4.4% were active in any assay of this set; here they are far more common.
TIM10 inh: TIM10 yeast growth inhibition | 330,000 compounds, 1.4% hits | AID 463195 | S. cerevisiae TIM10 strain growth, BacTiter-Glo luminescence, 24 h | inhibition, % at 10 µM;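 active = inhibition of 40% or more at the single tested concentration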;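 note: wild-type TIM10 isogenic control strain grown at permissive 25 °C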
SKKanGAS inh: inhibitors of SKKanGAS S. pyogenes growth in kanamycin (SK-promoter or general growth effect). AID 1662. BacTiter-Glo, 6 h. inhibition, % at 7.5 µM. 300,000 compounds, 1.3% hits;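 active = mean replicate score, as percent of positive control median, at least 50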;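 note: strain carries kanamycin resistance gene driven by streptokinase promoter and grows in 40 µg/ml kanamycin; loss of luminescence reflects streptokinase promoter inhibition or plain growth inhibition; 0% = median of DMSO wells and 100% = positive control at its reference dose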
tim23-1 inh: tim23-1 yeast growth inhibition | S. cerevisiae tim23-1 growth, BacTiter-Glo luminescence, 24 h | inhibition, % at 20 µM | 330,000 compounds, 1.3% hits;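 active = growth inhibition of the mutant yeast at or above 50%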;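 note: temperature-sensitive mutant grown at 25 °C; plate controls were DMSO-treated mutant yeast for no effect and medium wells lacking yeast for full effect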
PfHsp90 yeast 2: reduces growth (ATP signal) of yeast expressing P. falciparum Hsp90 | S. cerevisiae expressing PfHsp90, BacTiter-Glo ATP, 48 h; yeast lacking PDR1 and PDR3 efflux regulators | inhibition, % at 9.4 µM | 310,000 compounds, 0.32% hits;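 active = every replicate shows inhibition above about 80%, whatever the replicate mean, limit read from the data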;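 note: 0% = DMSO neutral controls and 100% = 20 µM radicicol positive controls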
tim10-1 inh: tim10-1 yeast growth inhibition | AID 463190 | inhibition, % at 20 µM | S. cerevisiae tim10-1 ts strain growth, BacTiter-Glo, 24 h | 330,000 compounds, 2.2% hits;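 active = inhibition of at least 40%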;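 note: mutant grown at 25 °C; 0% = DMSO wells with yeast and 100% = wells holding no yeast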
* = called active by the depositor; / = not tested or not shown.

SMILES	TIM10 inh	SKKanGAS inh	tim23-1 inh	PfHsp90 yeast 2	tim10-1 inh
CC(C)(C)OC(=O)N1CCC(c2cc(=O)n3[nH]cc(C(=O)Nc4ccc(F)c(Cl)c4)c3n2)CC1	11.9	68.3*	12.6	-25.2	7.4
CCOC(=O)c1sc(N(Cc2ccccc2)C(=O)CSc2ncn[nH]2)nc1C	11.3	2.5	34.2	27.5	34.3
COc1ccc(C(=O)N2CCCC(Nc3ccc(C)c(C)c3)C2)cc1F (centres undefined)	7.7	51.5*	30.8	9.4	11.7
CCN(CC)C(=O)[C@H]1CC(CC(=O)NCCN2CCOCC2)C(=O)N2CCc3c([nH]c4ccccc34)[C@]12C (some centres undefined)	7.4	/	-0.2	-1.4	2.7
Cc1ccc(NC(=S)Nc2ccc(OC(F)F)c(Cl)c2)cc1Cl	/	11.4	/	7.7	/
Cc1cc(/C=C2\SC(=S)N(C)C2=O)c(C)n1-c1ccccc1O	21.7	88.4*	-9.8	6.4	-5.6
O=C(N/N=C/C=C/c1ccccc1)c1cccs1	33.4	11.4	42.4	15.2	-1.8
CCCOc1ccc(Cc2nn3c(=O)/c(=C/c4ccco4)sc3nc2=O)cc1	20.1	-1.8	24.3	-39.6	19.7
CC1=C(C(=O)OCc2ccccc2)C(c2ccccc2OS(=O)(=O)c2ccc(C)cc2)NC(=O)N1CCCC(=O)O (centres undefined)	9.8	28.7	22.1	/	6.7
Cc1cc(=O)oc2cc(OCC(=O)N3CCN(C(=O)C4COc5ccccc5O4)CC3)ccc12 (centres undefined)	7.3	77.9*	3.8	-12.2	2.8
CN(c1ccccc1)S(=O)(=O)c1ccc(C(=O)Nc2nnc(-c3ccc(F)cc3)o2)cc1	29.9	102.8*	6.0	/	29.9
N#CC1=C(N)Oc2cc(N)ccc2C1c1ccc(F)cc1F (centres undefined)	-15.6	0.4	-27.0	8.5	-34.8
COc1cc(/C=N/NC(=O)c2cc(-c3cccn3C)n[nH]2)cc(OC)c1OC	-8.7	62.8*	8.7	/	3.2
Cc1ccc2nc(-c3ccc(NS(=O)(=O)c4ccc(F)c(F)c4)cc3)sc2c1	/	76.1*	/	-33.7	/
CC(C)CN1C(=O)/C(=C/c2ccco2)NC1=S	22.4	-5.6	17.7	-31.2	22.1
Cc1c(/C=N/Nc2nc3ccccc3[nH]2)c2ccccc2n1C	-40.8	88.2*	18.0	4.0	18.3
CC(C)Cc1nnc(NC(=O)CCC(=O)N2CCN(c3ccccc3)CC2)s1	6.1	102.9*	-1.3	-6.1	2.3
Cc1ccc(-n2c(C)nnc2SCC(=O)N(C)c2c(N)n(Cc3ccccc3)c(=O)[nH]c2=O)cc1	2.3	/	-2.4	3.8	0.5
Cc1ccc(NS(=O)(=O)c2ccc(C(=O)NNC(=O)c3ccccc3O)cc2)cc1	-5.7	-8.0	11.5	/	13.2
COc1ccc(S(=O)(=O)N[C@@H](C)C(=O)OCC(=O)Nc2cc3oc4ccccc4c3cc2OC)cc1	19.7	80.3*	27.9	5.2	16.5
COc1ccc(NC(=O)CCCNC(=O)c2ccc(Cl)cc2)cc1OC	0.4	-5.5	4.3	-7.4	1.5
COc1cccc(/C=N/NC(=O)c2cc(-c3cccn3C)n[nH]2)c1	-3.7	3.6	12.7	-5.7	-5.5
CCN1C[C@@H]2[C@@H]3C(=O)N(C)C(=O)[C@@H]3[C@](CC)(C1=O)N2C(=O)c1ccc(C(C)(C)C)cc1	-1.1	/	19.1	4.4	10.7
O=C(Nc1cccc(-c2csc(Nc3cccc(C(F)(F)F)c3)n2)c1)c1cc([N+](=O)[O-])cc(C(F)(F)F)c1	9.8	77.4*	4.2	6.4	11.7
C=C(CC1([C@@H](NP(=O)(c2ccccc2)c2ccccc2)[C@H]2C[C@@H]2CCCC)CC1)c1ccccc1	1.4	77.3*	11.6	15.3	-13.0
SMILES	TIM10 inh	SKKanGAS inh	tim23-1 inh	PfHsp90 yeast 2	tim10-1 inh
O=C1C(=Cc2cccs2)Oc2ccccc21	/	/	/	20.2	/
Cn1c(N)c(C(=O)COC(=O)/C=C/c2ccc(Cl)cc2Cl)c(=O)n(C)c1=O	-16.1	/	1.4	/	4.6
COc1ccccc1C1CC(c2ccc(NS(C)(=O)=O)cc2)=NN1C(=O)c1ccccc1 (centres undefined)	18.8	-2.6	16.6	-10.2	20.9
COc1ccc(N2CCN(Cc3nc(N)nc(Nc4ccc(C)c(Cl)c4)n3)CC2)cc1	28.3	74.1*	43.6	25.0	18.8
Cc1ccc(C)c(-c2cc(C(=O)Nc3sc(C)c(C)c3C(N)=O)c3ccccc3n2)c1	38.7	70.2*	39.6	-7.5	31.1
COc1cccc(N2CCN(C(=O)c3cc4c(s3)CCCCC4)CC2)c1	4.6	/	31.2	-11.0	13.0
CCN(c1ccc(NC(=O)COC(=O)C(C)N=C2NS(=O)(=O)c3ccccc32)cc1)C(C)C (centres undefined)	2.1	/	10.4	/	-6.0
COc1cccc(NC(=O)Nc2nc(SC(C)(C)C)ns2)c1	22.2	54.6*	26.0	9.3	18.1
Cc1ccc(C(=O)NNC2=Nc3cccc4cccc2c34)cc1	-20.3	58.0*	-9.5	-115.8	-17.8
N#Cc1c(NC(=S)NC(=O)C2CCCC2)sc2c1CCCCC2	23.0	75.6*	15.6	1.0	25.8
O=C(CN1C(=O)C2CC=CCC2C1=O)Nc1ccc(F)cc1F (centres undefined)	2.5	/	12.5	-10.1	5.2
O=C(N[C@H]1/C=C\[C@@H](O)CCCC1)OCc1ccccc1	-6.5	/	29.9	4.4	3.1
COc1ccc2nc(-n3c(O)c(C4=c5ccccc5=NC4=O)[nH]c3=S)sc2c1	/	104.0*	/	-7.8	/
O=C(O)/C=C/c1cn(-c2ccccc2)nc1-c1ccccc1	1.1	0.2	16.2	-7.2	14.7
CCn1cc(C(=O)OCC(=O)c2cc(C)n(-c3cccc(C(F)(F)F)c3)c2C)c(=O)c2ccc(C)nc21	/	58.7*	/	-14.2	/
Cc1ccc(C(=O)C2=C(O)C(=O)N(Cc3ccco3)C2c2cccc(Br)c2)o1 (centres undefined)	-2.7	52.2*	4.2	1.4	-2.8
O=C(CSc1nnc(-c2ccccc2Cl)o1)Nc1ccccn1	3.9	-6.4	20.2	13.0	8.5
CC(C(=O)OCC(=O)NC1CCCC1)N1C(=O)c2ccccc2C1=O (centres undefined)	-11.2	/	16.8	14.8	7.1
CCC(CC)c1nnc(NC(=O)c2ccc3ccccc3n2)s1	33.3	79.4*	32.7	-5.9	33.3
COc1ccc(NC(=O)CN(C)C(=O)c2cccc(S(=O)(=O)N3CCN(c4ccc(F)cc4)CC3)c2)cc1	/	/	/	20.1	/
C=C(C)COc1ccc(-c2[nH]ncc2-c2ccc(OC)cc2)c(O)c1	0.9	74.8*	28.6	21.8	0.6
COc1ccc([C@H]2CC(=O)C=C(c3cc(C=O)ccc3OC)C2)cc1	-4.2	/	30.7	17.0	26.4
Cc1cc(/C=C2\SC(=S)NC2=O)c(C)n1-c1cccc(O)c1	0.9	81.5*	27.2	93.8*	9.6
O=C(Nc1ccccn1)c1ccc(Cl)s1	7.4	-2.5	7.7	22.0	-17.7
O=C(Nc1nnc(-c2ccccc2)o1)c1ccc(Cl)cc1	8.2	92.0*	19.3	-89.5	3.9
Cc1ccc(NC(=O)CN(C)Cc2ccc(Cl)cc2)cc1	-6.3	-1.5	15.8	15.7	-1.5
CCN(CCO)C1CC(=O)N(c2ccccc2C)C1=O (centres undefined)	16.5	-4.5	8.2	123.6*	35.1
O=C(NNC1=Nc2ccccc2SC1)c1ccc(F)cc1	-1.0	68.6*	24.2	-10.6	27.7
COc1ccc(NS(=O)(=O)c2ccc(Br)cc2)cn1	3.1	0.2	25.7	-74.9	17.8
